# Test results as given in PubChem BioAssay.
# The source made the active and inactive calls.
# Tests used:
# [1] = test system: Plasmodium falciparum Sir2 (PF13_0152, Sir2A); test: Plasmodium falciparum Sir2A binding compounds – biochemical, small-molecule microarray, 635 nm fluorescence, primary screen (AID 1098); details: fluorescence 635 nm, higher = more signal;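 further: score merges spot fluorescence intensity with its signal-to-noise ratio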
# [2] = probe aDKK1 binding to arrayed compounds – biochemical, biotinylated probe, 635/667 nm fluorescence, primary screen (AID 1099); details: small-molecule microarray, higher = more signal;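 further: score merges 667nm spot fluorescence with signal to noise across triplicate slides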
# [3] = probe aCHRDL2 binding to arrayed compounds – biochemical, biotinylated probe, 635/667 nm fluorescence, primary screen (AID 1100); details: small-molecule microarray, higher = more signal
# [4] = change in splice reporter luminescence, either direction, cell-based, HEK293, spliceosome inhibition project, primary screen (AID 1101); details: HEK293 splicing luciferase reporter, 24 h, higher = more signal, called active from +8 up or from −8 down;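 further: HEK293 cells carrying a splicing-competent luciferase reporter gene; test concentration not given here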
# [5] = target: Fibroblast growth factor 10 (Homo sapiens) (UniProt O15520); test: compounds binding fibroblast growth factor 10 – biochemical, small-molecule microarray, 635 nm fluorescence, primary screen (AID 1102); details: FGF10 binding, fluorescence 635 nm, higher = more signal
# [6] = test system: glycogen synthase kinase-3 (GSK3A per assay name; protocol says GSK3B); test: compounds binding glycogen synthase kinase-3 – biochemical, small-molecule microarray, 635 nm fluorescence, GSK3A, primary screen (AID 1103); details: fluorescence 635 nm, higher = more signal; further: the record names both GSK3A and GSK3B
# [7] = target: Epidermal growth factor receptor (Homo sapiens) (UniProt P00533); test: compounds binding epidermal growth factor receptor – biochemical, small-molecule microarray, 635 nm fluorescence, primary screen (AID 1104); details: EGFR binding, higher = more signal;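 further: score merges 667 nm emission intensity with spot signal to noise over triplicate slides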
# [8] = target: Follistatin-related protein 3 (Homo sapiens) (UniProt O95633); test: compounds binding follistatin-related protein 3 – biochemical, small-molecule microarray, 635 nm fluorescence, primary screen (AID 1105); details: FSTL3 binding, higher = more signal;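 further: score merges emission near 667 nm and signal to noise per printed spot across three slides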
# [9] = target: Dickkopf-related protein 1 (Homo sapiens) (UniProt O94907); test: small molecules binding DKK1 protein – biochemical, small-molecule microarray, 635 nm fluorescence scan, primary screen (AID 1106); details: higher = more signal;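 further: score merges emission near 667 nm with signal to noise over three replicate slides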
# [10] = test system: Inhibin beta A chain (activin A); test: small molecules binding activin A – biochemical, small-molecule microarray, 635 nm fluorescence scan, primary screen (AID 1107); details: INHBA, higher = more signal;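 further: mouse activin A protein probed at 4.33 µg/mL on printed slides; score merges bound-protein fluorescence near 667 nm with spot signal-to-noise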
# [11] = test system: Human papillomavirus type 1a protein E7 (residues 44-93); test: small molecules binding HPV E7 44-93 – biochemical, small-molecule microarray, residues 44-93, 635 nm fluorescence, primary screen (AID 1108); details: fluorescence 635 nm, higher = more signal;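 further: E7 fragment applied at 1 µg/mL in TBST for 1 h at 4 C; score combines spot fluorescence with its signal to noise ratio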
# [12] = hepatitis C replication reporter changes, two-sided – Huh7 cells, luciferase reporter, HCV replication inhibitor project, primary screen (AID 1109); details: Huh7 HCV replicon luciferase reporter, 48 h; higher = more signal;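 further: huh7 hepatoma cells harbouring a luciferase neomycin HCV replicon reporter; luciferase luminescence as measure of HCV replicon replication; test concentration not given here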
# [13] = target: Left-right determination factor 2 (Homo sapiens) (UniProt O00292); test: small molecules binding LEFTY2 protein – biochemical, small-molecule microarray, 635 nm fluorescence scan, primary screen (AID 1110); details: higher = more signal
# [14] = target: Calmodulin-1 (Homo sapiens) (UniProt P0DP23); test: small molecules binding calmodulin-1 with EGTA – biochemical, small-molecule microarray, Cy5-labelled CALM1, profiling panel (AID 1111); details: Cy5-CALM1 binding fluorescence, higher = more signal;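 further: labelled calmodulin applied in Tris saline Tween buffer holding calcium plus EGTA and DTT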
# [15] = target: Calmodulin-1 (Homo sapiens) (UniProt P0DP23); test: small molecules binding Ca-loaded calmodulin-1 – biochemical, small-molecule microarray, Cy5-labelled CALM1, plus calcium, artefact control for SMM control-protein annotation, profiling panel (AID 1112); details: Cy5-CALM1 binding fluorescence, higher = more signal;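 further: score merges spot fluorescence with signal to noise from triplicate slides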
# [16] = probe aWnt5a binding to arrayed compounds – biochemical, biotinylated probe, 635/667 nm fluorescence, primary screen (AID 1113); details: small-molecule microarray, higher = more signal;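 further: score merges 667 nm fluorescence intensity with signal-to-noise per printed feature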
# [17] = probe aShh binding to arrayed compounds – biochemical, biotinylated probe, 635/667 nm fluorescence, primary screen (AID 1114); details: small-molecule microarray, higher = more signal;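 further: probe is biotin-labelled aShh protein from a stem cell growth factor screen; measures binding of labelled protein to compounds printed on the slide; score merges feature fluorescence at 667 nm with signal-to-noise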
# [18] = probe aNog binding to arrayed compounds – biochemical, biotinylated probe, 635/667 nm fluorescence, primary screen (AID 1115); details: small-molecule microarray, higher = more signal;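 further: probe is biotinylated aNog protein used at 0.15 µg/mL for 1 h at 4 C; z-score combines 667 nm fluorescence of each spot with its signal to noise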
# [19] = target: Torsin-1A-interacting protein 1 (Homo sapiens) (UniProt Q5JTV8); test: compound microarray binding of lysate hLAP1 – cell lysate, small-molecule microarray, COS7 lysate, 635/667 nm fluorescence, primary screen (AID 1116); details: 635 nm fluorescence, higher = more signal
# [20] = target: Alpha-bungarotoxin (Bungarus multicinctus) (UniProt P60615); test: compounds binding labelled alpha-BTX control protein – biochemical, small-molecule microarray, Alexa647 label, 635/667 nm fluorescence, artefact control for SMM control protein annotation, profiling panel (AID 1117); details: alpha-BTX-A647 binding fluorescence, higher = more signal
# Chain of Alpha-bungarotoxin (Bungarus multicinctus) (P60615 whole entry, looked up): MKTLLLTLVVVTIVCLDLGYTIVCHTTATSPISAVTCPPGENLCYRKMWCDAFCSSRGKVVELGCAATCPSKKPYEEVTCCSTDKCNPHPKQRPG
# Chain of Epidermal growth factor receptor (Homo sapiens) (P00533 whole entry, looked up): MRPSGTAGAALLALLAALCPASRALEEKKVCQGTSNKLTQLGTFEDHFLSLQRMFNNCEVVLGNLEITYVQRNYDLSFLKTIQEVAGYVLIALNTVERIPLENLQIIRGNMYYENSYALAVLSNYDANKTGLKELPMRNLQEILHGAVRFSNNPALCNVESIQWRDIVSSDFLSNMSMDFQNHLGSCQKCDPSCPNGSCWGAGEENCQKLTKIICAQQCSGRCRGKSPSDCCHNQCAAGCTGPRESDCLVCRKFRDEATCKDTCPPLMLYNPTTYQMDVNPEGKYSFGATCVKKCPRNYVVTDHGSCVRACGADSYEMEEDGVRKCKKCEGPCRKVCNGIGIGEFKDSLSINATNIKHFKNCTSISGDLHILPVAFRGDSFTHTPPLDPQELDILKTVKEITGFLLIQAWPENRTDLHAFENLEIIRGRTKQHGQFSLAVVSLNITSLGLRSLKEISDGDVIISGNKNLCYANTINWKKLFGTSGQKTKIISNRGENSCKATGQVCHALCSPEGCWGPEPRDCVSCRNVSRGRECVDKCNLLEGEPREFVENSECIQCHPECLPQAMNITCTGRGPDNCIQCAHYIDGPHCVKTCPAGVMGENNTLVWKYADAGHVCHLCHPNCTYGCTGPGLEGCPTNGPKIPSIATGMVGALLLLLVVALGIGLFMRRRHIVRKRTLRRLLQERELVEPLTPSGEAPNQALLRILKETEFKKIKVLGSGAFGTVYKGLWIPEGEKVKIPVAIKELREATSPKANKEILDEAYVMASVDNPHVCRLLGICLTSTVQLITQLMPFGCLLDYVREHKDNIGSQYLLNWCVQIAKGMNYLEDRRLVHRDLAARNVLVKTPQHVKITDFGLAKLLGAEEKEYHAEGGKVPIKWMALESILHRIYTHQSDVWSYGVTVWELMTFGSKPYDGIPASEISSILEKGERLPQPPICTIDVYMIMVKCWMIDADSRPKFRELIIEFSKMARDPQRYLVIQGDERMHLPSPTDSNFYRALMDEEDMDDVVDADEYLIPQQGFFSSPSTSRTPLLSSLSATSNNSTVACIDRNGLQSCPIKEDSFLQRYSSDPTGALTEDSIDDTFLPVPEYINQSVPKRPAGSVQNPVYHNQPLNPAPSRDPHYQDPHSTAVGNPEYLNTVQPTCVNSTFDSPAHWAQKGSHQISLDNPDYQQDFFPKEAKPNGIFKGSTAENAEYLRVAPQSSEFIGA
# Chain of Dickkopf-related protein 1 (Homo sapiens) (O94907 whole entry, looked up): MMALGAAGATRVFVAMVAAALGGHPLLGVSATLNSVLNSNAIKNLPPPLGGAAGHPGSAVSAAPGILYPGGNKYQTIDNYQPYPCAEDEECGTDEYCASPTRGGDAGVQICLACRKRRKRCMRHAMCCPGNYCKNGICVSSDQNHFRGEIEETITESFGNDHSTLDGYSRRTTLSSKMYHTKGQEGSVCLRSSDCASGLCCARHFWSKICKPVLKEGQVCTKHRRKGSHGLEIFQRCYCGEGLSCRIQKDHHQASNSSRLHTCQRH
# Chain of Left-right determination factor 2 (Homo sapiens) (O00292 whole entry, looked up): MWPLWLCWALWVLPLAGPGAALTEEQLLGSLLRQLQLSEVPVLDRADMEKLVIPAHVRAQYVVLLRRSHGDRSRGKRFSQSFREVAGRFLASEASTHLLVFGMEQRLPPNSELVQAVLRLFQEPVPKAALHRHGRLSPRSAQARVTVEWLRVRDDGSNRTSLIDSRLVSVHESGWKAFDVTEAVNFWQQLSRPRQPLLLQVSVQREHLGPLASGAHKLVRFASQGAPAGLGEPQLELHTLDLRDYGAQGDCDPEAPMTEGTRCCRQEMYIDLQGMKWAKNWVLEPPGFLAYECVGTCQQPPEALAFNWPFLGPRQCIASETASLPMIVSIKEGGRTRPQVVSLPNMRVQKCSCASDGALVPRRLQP
# Chain of Follistatin-related protein 3 (Homo sapiens) (O95633 whole entry, looked up): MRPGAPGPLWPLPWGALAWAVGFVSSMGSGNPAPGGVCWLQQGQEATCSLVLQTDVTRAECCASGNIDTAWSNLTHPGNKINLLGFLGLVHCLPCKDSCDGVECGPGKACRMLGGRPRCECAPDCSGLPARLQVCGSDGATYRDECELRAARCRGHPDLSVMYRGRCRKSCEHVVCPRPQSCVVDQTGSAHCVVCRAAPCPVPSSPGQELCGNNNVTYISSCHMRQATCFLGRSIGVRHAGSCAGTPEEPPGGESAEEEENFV
# Chain of Fibroblast growth factor 10 (Homo sapiens) (O15520 whole entry, looked up): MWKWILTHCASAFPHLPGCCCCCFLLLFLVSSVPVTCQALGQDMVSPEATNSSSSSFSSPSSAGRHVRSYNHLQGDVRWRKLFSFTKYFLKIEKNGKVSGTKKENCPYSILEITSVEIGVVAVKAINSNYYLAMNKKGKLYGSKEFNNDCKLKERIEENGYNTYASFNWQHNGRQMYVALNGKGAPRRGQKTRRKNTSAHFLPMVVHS
# Chain of Torsin-1A-interacting protein 1 (Homo sapiens) (Q5JTV8 whole entry, looked up): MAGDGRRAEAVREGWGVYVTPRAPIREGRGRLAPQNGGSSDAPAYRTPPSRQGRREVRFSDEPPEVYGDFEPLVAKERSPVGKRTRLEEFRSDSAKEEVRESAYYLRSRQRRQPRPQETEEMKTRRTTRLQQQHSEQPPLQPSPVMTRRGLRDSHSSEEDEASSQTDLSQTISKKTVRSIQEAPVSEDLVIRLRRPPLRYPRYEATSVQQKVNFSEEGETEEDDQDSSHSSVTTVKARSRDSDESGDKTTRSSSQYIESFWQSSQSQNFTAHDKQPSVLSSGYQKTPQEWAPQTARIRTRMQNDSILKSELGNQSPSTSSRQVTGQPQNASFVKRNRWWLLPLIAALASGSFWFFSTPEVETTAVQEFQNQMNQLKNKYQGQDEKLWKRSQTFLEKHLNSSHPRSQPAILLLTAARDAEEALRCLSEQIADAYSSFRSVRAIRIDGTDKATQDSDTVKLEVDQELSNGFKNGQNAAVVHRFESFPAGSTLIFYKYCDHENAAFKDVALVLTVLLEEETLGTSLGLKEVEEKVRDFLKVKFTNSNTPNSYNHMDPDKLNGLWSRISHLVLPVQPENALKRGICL
SMILES,composite z-score [1],composite z-score [2],composite z-score [3],z-score [4],composite z-score [5],composite z-score [6],composite z-score [7],composite z-score [8],composite z-score [9],composite z-score [10],composite z-score [11],z-score [12],composite z-score [13],composite z-score [14],composite z-score [15],composite z-score [16],composite z-score [17],composite z-score [18],composite z-score [19],composite z-score [20]
CCOC(=O)C1=C[C@@H](c2ccccc2)N(S(=O)(=O)c2ccc(C)cc2)[C@H]1c1cccc(Cl)c1,0.937,1.09,1.17,-0.355 (inactive),0.839,1.27,0.448,1.17,-0.0943,-0.249,0.242,-1.81,-0.0476,1.64,0.999,0.027,-0.0289,0.568,2.5,2.25
CCOC(=CC(=O)OC)CC(O)c1cccc(Cl)c1 (stereo not given),0.971,-0.132,0.445,-1.02 (inactive),-0.617,0.982,-0.779,-0.151,-1.3,-0.297,1.11,-2.17,-0.796,-0.265,0.486,-0.0685,-0.156,-0.527,1.36,-0.259
CC(C)(C)OC(=O)CC[C@@]1(C(=O)O)N=C(c2ccc(OCCCO)cc2)O[C@@H]1c1ccccc1,0.492,0.325,0.824,-0.176 (inactive),-0.0905,-0.126,-0.566,-0.294,-0.646,0.253,1.16,0.344,-0.499,0.357,0.145,0.0799,0.0611,0.955,0.117,1.54
CCOC(=O)C1=CC[C@@H](c2ccccc2C(F)(F)F)N(S(=O)(=O)c2ccc(C)cc2)C1,1.23,1.27,1.18,-2.27 (inactive),1.18,0.914,0.29,1.12,-0.144,0.685,0.648,-2.98,0.613,2.07,1.07,0.274,0.584,-0.395,1.5,1.49
O=C(O)[C@H](Cc1ccccc1)n1cc(-c2ccccn2)nn1,-0.0726,-0.22,-0.323,-0.27 (inactive),0.3,0.507,0.211,0.333,0.227,0.325,0.55,0.107,-0.0097,0.429,0.33,-0.152,-0.0866,-0.0827,0.524,0.35
CC=CC(O)C1C=CC2C(=O)N(c3ccccc3)C(=O)C2N1Nc1ccc([N+](=O)[O-])cc1 (stereo not given),0.563,-0.0639,0.0737,0.43 (inactive),0.455,0.464,0.496,0.501,0.113,0.896,1.21,0.0112,0.382,-0.107,-0.654,-0.0685,0.0469,-0.124,0.643,0.529
COCC(=C=CC[C@H](O)c1cccc(OCCO)c1)C[C@H](O)c1ccccn1,0.543,0.161,-0.173,-1 (inactive),1.3,-0.214,-0.366,-0.0496,0.354,0.281,0.0462,-0.0093,-0.0587,-0.319,-0.621,0.0151,0.0952,0.167,1.68,1.26
O=C1O[C@@H](c2ccccc2)[C@@H](c2ccccc2)N2[C@@H](c3ccccc3OCCO)[C@]3(C(=O)Nc4ccc(C#CCCO)cc43)[C@@H](C(=O)Nc3nc4ccccc4s3)[C@H]12,0.757,0.74,0.862,-0.0337 (inactive),0.828,1.28,0.528,1.35,0.76,0.406,-0.503,-2.12,1.02,1.7,0.64,-0.0572,-0.289,-0.523,0.326,1.82
COCCCNC(=O)[C@@H]1c2ccccc2C(=O)N(Cc2ccccc2C(F)(F)F)[C@H]1c1ccc(CO)cc1,1.58,0.484,0.879,0.354 (inactive),-0.0537,0.575,-0.222,-0.582,-0.595,0.923,0.367,-0.469,-0.431,-0.119,0.423,-0.152,-0.266,0.265,0.612,-0.295
C[C@]1(C(=O)O)c2ccccc2C(=O)N(Cc2ccccc2)[C@H]1c1ccc(CO)cc1,1.51,0.44,1.11,-0.602 (inactive),-1.97,-1.83,-1.63,-1.38,-1.64,0.463,-0.633,-0.413,-2.19,0.139,1.2,-0.204,-0.291,0.562,-0.0514,-1.04
COC(=O)C(CC#Cc1ccc2c(c1)[C@]1(C(=O)N2)[C@H](C(=O)O)[C@H]2C(=O)O[C@H](c3ccccc3)[C@H](c3ccccc3)N2[C@@H]1c1ccccc1OCCO)C(=O)OC,1.58,0.485,0.327,0.78 (inactive),1.19,1.31,0.384,1.06,0.337,0.194,0.851,-2.04,0.445,1.62,0.369,-0.001,0.108,0.767,1.1,1.79
